The values that follow come from PubChem BioAssay (EPA / NIEHS).

Where “and” joins values, the source holds several entries; their conditions need not be identical. Equal values may be shown once. A structure can be active in one record and inactive in another. Calls of active or inactive are those of the source. The calls were made as follows: active = hit-call score of the fitted dose curve at least 0.9, where 1 is the maximum; inactive = score below 0.9.

What all share (conditions): primary human HUVEC with PBMC; actives raise or lower the signal
Read-out in assay [1]: Monocyte Chemoattractant Protein-1 (MCP1), CCL2 (gene 6347)
The experiment in a line: BSK_LPS_MCP1: BioMAP Diversity Plus: LPS Assay for Monocyte Chemoattractant Protein-1 (MCP1) Biomarker Activity (AID 2283081).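 As to AC50: secreted MCP-1 protein quantified by ELISA in culture supernatant.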 The method in brief:
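ELISA read-out of MCP-1 after 24 h chemical dosing of a human umbilical vein endothelial cell/peripheral blood mononuclear cell co-culture stimulated with LPS. Gain or loss of signal fitted relative to DMSO controls.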

The nature of assay [2]: BSK_LPS_PGE2: BioMAP Diversity Plus: LPS Assay for Prostaglandin E2 (PGE2) Biomarker Activity (AID 2283082). The method in brief: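 Endpoint derived from bidirectional curve fitting versus DMSO of ELISA-measured PGE2 in LPS-stimulated human primary vascular co-culture (HUVEC with PBMC) harvested at 24 h.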
Read-out in assay [3]: Macrophage colony-stimulating factor (MCSF), CSF1 (gene 1435)
Put plainly: BSK_LPS_MCSF: BioMAP Diversity Plus: LPS Assay for Macrophage colony-stimulating factor (MCSF) Biomarker Activity (AID 2283083). A digest of the protocol: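 HUVEC + PBMC co-culture (human primary), 24 h post-dose; M-CSF by ELISA; gain/loss of signal fitted bidirectionally vs DMSO baseline.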

Read-out in assay [4]: Tissue Factor, F3 (gene 2152)
The experiment in a line: BSK_LPS_TissueFactor: BioMAP Diversity Plus: LPS Assay for Tissue Factor Biomarker Activity (AID 2283084). The method in brief: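 HUVEC/PBMC co-culture, LPS-activated; CD142 ELISA read 24 h post-dose; bidirectional curve fit vs DMSO negative control.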

Read-out in assay [5]: Tumor necrosis factor (Homo sapiens) (UniProt P01375)
Put plainly: BSK_LPS_TNFa: BioMAP Diversity Plus: LPS Assay for Tumour Necrosis Factor alpha (TNFa) Biomarker Activity (AID 2283085). A digest of the protocol:
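Primary human vascular co-culture of HUVEC and PBMC; TNFa ELISA 24 h after treatment, analysed as increase or decrease relative to DMSO control.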

Read-out in another assay: CD38, CD38 (gene 952)
The experiment in a line: BSK_SAg_CD38: BioMAP Diversity Plus: SAg Assay for CD38 Biomarker Activity (AID 2283087). The method in brief: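 Fluorescence ELISA of cell-surface CD38 served as the read-out, with either increase or decrease fitted against DMSO controls. Cells were a human umbilical vein endothelium plus PBMC co-culture under SEB/TSST-1 stimulation, measured 24 h after dosing.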

Read-out in the next assay: CD40, CD40 (gene 958)
Put plainly: BSK_SAg_CD40: BioMAP Diversity Plus: SAg Assay for CD40 Biomarker Activity (AID 2283088). A digest of the protocol: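 HUVEC/PBMC co-culture, 24 h post-dose; CD40 by ELISA, fluorescence intensity; bidirectional fit vs DMSO negative control.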

Read-out in the next assay: CD69, CD69 (gene 969)
Put plainly: BSK_SAg_CD69: BioMAP Diversity Plus: SAg Assay for CD69 Biomarker Activity (AID 2283089).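 As to AC50: cell surface CD69 protein quantified by ELISA with fluorescence detection.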 The method in brief:
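Primary human vascular co-culture (umbilical vein endothelium with peripheral blood mononuclear cells) exposed to test chemical for 24 h. CD69 levels quantified by fluorescence ELISA; DMSO served as negative control for bidirectional fitting.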

Read-out in assay [6]: Monocyte Chemoattractant Protein-1 (MCP1), CCL2 (gene 6347)
The experiment in a line: BSK_SAg_MCP1: BioMAP Diversity Plus: SAg Assay for Monocyte Chemoattractant Protein-1 (MCP1) Biomarker Activity (AID 2283090). The method in brief:
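MCP-1 levels in the endothelial–PBMC SAg co-culture were quantified by ELISA at 24 h post-dosing; both increases and decreases versus DMSO scored. Cytotoxicity monitored by SRB total protein in parallel cultures.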

Read-out in assay [7]: Vascular cell adhesion molecule 1 (VCAM1), VCAM1 (gene 7412)
Put plainly: BSK_LPS_VCAM1: BioMAP Diversity Plus: LPS Assay for Vascular cell adhesion molecule 1 (VCAM1) Biomarker Activity (AID 2283086). A digest of the protocol:
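Primary human vascular co-culture (umbilical vein endothelium plus PBMC) stimulated with LPS received chemical; 24 h later VCAM-1 was read by ELISA. Overt cytotoxicity was assessed by sulforhodamine B staining of parallel cultures at the same time point.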

Chain of Tumor necrosis factor (Homo sapiens) (P01375 whole entry, looked up): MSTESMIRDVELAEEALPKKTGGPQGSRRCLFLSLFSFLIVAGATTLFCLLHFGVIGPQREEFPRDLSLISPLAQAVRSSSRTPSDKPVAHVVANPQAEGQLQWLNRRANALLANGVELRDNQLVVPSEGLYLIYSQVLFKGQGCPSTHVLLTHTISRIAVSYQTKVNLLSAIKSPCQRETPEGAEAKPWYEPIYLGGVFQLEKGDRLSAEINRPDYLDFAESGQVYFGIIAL

As for `NS(=O)(=O)C(F)(F)C(F)(F)C(F)(F)C(F)(F)C(F)(F)C(F)(F)F`, the AC50 was 30 µM (active) in assay [1]; 10.7 µM (active) and 13.8 µM (active) in assay [2]; 43.9 µM (active) with CD38, CD38 (gene 952); 26.3 µM (active) and 30 µM (active) in the assay with CD40, CD40 (gene 958); 28.6 µM (active) and 32.5 µM (active) with CD69, CD69 (gene 969). The outcome was “inactive” in [1]; “inactive” in assay [3]; “inactive” in assay [4]; “inactive” in assay [5]; “inactive” with CD38, CD38 (gene 952); “inactive” in assay [6].
As to `OCC(F)(F)C(F)(F)C(F)(F)CO`, the outcome is “inactive” in assay [1]; “inactive” in assay [2]; “inactive” in [3]; “inactive” in assay [4]; “inactive” in assay [5]; “inactive” with CD38, CD38 (gene 952). Besides, the outcome is “inactive” in the assay with CD40, CD40 (gene 958); “inactive” in the assay with CD69, CD69 (gene 969); “inactive” in assay [6].
Consider `NC(=O)C(F)(F)C(F)(F)C(F)(F)C(F)(F)C(N)=O`, for which the outcome in [1], in assay [2], in [3], in [4], in assay [5] and in assay [7] was inactive. Also, the outcome with CD38, CD38 (gene 952) is “inactive”; with CD40, CD40 (gene 958), “inactive”; in the assay with CD69, CD69 (gene 969), “inactive”; in assay [6], “inactive”. Further, in assay [3], the AC50 was 393 nM (active).
Take `OCC(F)(F)C(F)(F)C(F)(F)C(F)(F)C(F)(F)C(F)(F)CO`: the outcome in [1], in [2], in [3], in [4], in assay [5] and in assay [7] was inactive. Moreover, the outcome was “inactive” in the assay with CD38, CD38 (gene 952); “inactive” with CD40, CD40 (gene 958); “inactive” in the assay with CD69, CD69 (gene 969); “inactive” in assay [6]. The AC50 in [5] was 1.9 µM (active).
On to `OCCCCC(F)(F)C(F)(F)C(F)(F)C(F)(F)F`, for which the outcome was “inactive” in assay [1]; “inactive” in assay [2]; “inactive” in assay [3]; “inactive” in assay [4]; “inactive” in [5]; “inactive” with CD38, CD38 (gene 952). For the same compound, the outcome with CD40, CD40 (gene 958) is “inactive”; in the assay with CD69, CD69 (gene 969), “inactive”; in assay [6] it was “inactive”.
Turning to `FC(F)(F)C(F)(F)C(F)(F)C(F)(F)C(F)(F)C(F)(F)C(F)(F)CCI`, the outcome in assay [1] is “inactive”; in [2], “inactive”; in [3], “inactive”; in assay [4] it was “inactive”; in assay [5], “inactive”; with CD38, CD38 (gene 952) it was “inactive”. Besides, the outcome is “inactive” in the assay with CD40, CD40 (gene 958); “inactive” with CD69, CD69 (gene 969); “inactive” in [6].
Take `OCC(O)CC(F)(F)C(F)(F)C(F)(F)C(F)(F)F` (configuration not stated): the outcome in assay [1] is “inactive”; in [2], “inactive”; in assay [3], “inactive”; in [4], “inactive”; in [5] it was “inactive”; in the assay with CD38, CD38 (gene 952) it was “inactive”. Also, the outcome in the assay with CD40, CD40 (gene 958) was “inactive”; in the assay with CD69, CD69 (gene 969) it was “inactive”; in assay [6], “inactive”.
Consider `C=CC(=O)OCC(F)(F)C(F)(F)C(F)(F)C(F)(F)C(F)(F)C(F)(F)C(F)(F)C(F)F`, for which the outcome in assay [1], in assay [2], in [3], in assay [4], in assay [5] and in [7] was inactive. Besides, the outcome in the assay with CD38, CD38 (gene 952) was “inactive”; in the assay with CD40, CD40 (gene 958), “inactive”; with CD69, CD69 (gene 969), “inactive”; in [6], “inactive”. Moreover, the AC50 in assay [2] is 13.9 µM (active); in the assay with CD40, CD40 (gene 958), 18.1 µM (active).
Turning to `C=CC(=O)OCC(F)(F)C(F)(F)C(F)(F)COC(=O)C=C`, the AC50 in assay [1] is 18.8 µM (active) and 16.1 µM (active); in assay [2] it was 8.09 µM (active) and 8.04 µM (active); in [3] it was 14.9 µM (active) and 8.27 µM (active); in [4], 21.9 µM (active) and 20.2 µM (active); in assay [5] it was 14.9 µM (active) and 15.7 µM (active); in assay [7], 15.1 µM (active) and 8.51 µM (active). For the same compound, the AC50 is 14.2 µM (active) in the assay with CD38, CD38 (gene 952); 16.3 µM (active) and 12.2 µM (active) in the assay with CD40, CD40 (gene 958); 8.7 µM (active) and 8.29 µM (active) with CD69, CD69 (gene 969); 22.5 µM (active) and 14 µM (active) in [6].
With `COC(F)(C(F)F)C(F)(F)F` (configuration not stated), the outcome in assay [1], in [2], in assay [3], in assay [4], in assay [5] and in assay [7] was inactive. Moreover, the outcome with CD38, CD38 (gene 952) was “inactive”; with CD40, CD40 (gene 958) it was “inactive”; with CD69, CD69 (gene 969) it was “inactive”; in assay [6], “inactive”.
In the case of `CCOC(=O)CC(=O)C(F)(F)C(F)(F)F`, the outcome in [1] was “inactive”; in assay [2], “inactive”; in assay [3] it was “inactive”; in assay [4], “inactive”; in assay [5], “inactive”; with CD38, CD38 (gene 952) it was “inactive”. Further, the outcome in the assay with CD40, CD40 (gene 958) was “inactive”; with CD69, CD69 (gene 969), “inactive”; in assay [6] it was “inactive”.
Turning to `O=C(Cl)C(F)(F)C(F)(F)C(F)(F)C(F)(F)C(F)(F)C(F)(F)C(F)(F)F`, the result in assay [1], in assay [2], in assay [3], in [4], in assay [5] and in assay [7] was inactive. Moreover, the outcome is “inactive” in the assay with CD38, CD38 (gene 952); “inactive” with CD40, CD40 (gene 958); “inactive” in the assay with CD69, CD69 (gene 969); “inactive” in assay [6].
With `NCC(F)(F)C(F)(F)C(F)(F)C(F)(F)C(F)(F)C(F)(F)C(F)(F)C(F)(F)F`, the outcome in assay [1] was “inactive”; in assay [2] it was “inactive”; in [3], “inactive”; in assay [4] it was “inactive”; in assay [5] it was “inactive”; with CD38, CD38 (gene 952) it was “inactive”. The outcome with CD40, CD40 (gene 958) is “inactive”; with CD69, CD69 (gene 969) it was “inactive”; in [6], “inactive”.
On to `Nc1cc([N+](=O)[O-])cc(Cl)c1O`, for which the outcome in assay [1] was “inactive”; in assay [2], “inactive”; in [3], “inactive”; in assay [4], “inactive”; in assay [5] it was “inactive”; with CD38, CD38 (gene 952), “inactive”. The outcome was “inactive” with CD40, CD40 (gene 958); “inactive” with CD69, CD69 (gene 969); “inactive” in assay [6].
As for `Cc1cnccn1`, the outcome in assay [1] is “inactive”; in [2], “inactive”; in [3] it was “inactive”; in [4], “inactive”; in assay [5] it was “inactive”; in the assay with CD38, CD38 (gene 952), “inactive”. The outcome with CD40, CD40 (gene 958) was “inactive”; with CD69, CD69 (gene 969) it was “inactive”; in [6], “inactive”.
With `CCN(CC)c1ccc(C=O)cc1`, the result in [1], in assay [2], in [3], in assay [4], in assay [5] and in assay [7] was inactive. Also, the outcome with CD38, CD38 (gene 952) is “inactive”; in the assay with CD40, CD40 (gene 958) it was “inactive”; in the assay with CD69, CD69 (gene 969) it was “inactive”; in [6], “inactive”.

The term AC50 denotes the concentration giving half of the maximal activity seen.
